Values joined by “and” are separate entries in the source; they are usually repeats but may differ in a detail not shown here. Equal entries are not always repeated. Hit rate of the full screen: of about 350,000 compounds, about 1,900 (0.54%) were called active.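 How the source made its calls: active means mean inhibition across replicates at least about 35%, with every replicate also reaching that limit (limit read from the data); inconclusive means only one of the two criteria met; inactive means neither criterion met.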 The entries come from a sample that favours actives as a whole. Some structures have more than one record in an assay (separate samples or runs), and their calls can disagree.
Target: Caspase-6 (Homo sapiens) (UniProt P55212)
Assay: human caspase-6 inhibitors, primary screen, biochemical, VEID-R110 fluorescence, single point, set 2 (AID 686996);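 further: 0% = median of neutral control wells and 100% = no fluorescence left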
Conditions: purified caspase-6, Z-VEID-R110 cleavage fluorescence; at 12.5 µM; stronger effect = higher value

Caspase-6 (Homo sapiens), sequence (P55212 24-179 limits assumed): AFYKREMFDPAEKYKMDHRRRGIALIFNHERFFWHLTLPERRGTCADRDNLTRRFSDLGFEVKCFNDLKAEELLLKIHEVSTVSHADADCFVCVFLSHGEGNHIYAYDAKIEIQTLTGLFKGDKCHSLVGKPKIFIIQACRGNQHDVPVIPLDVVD
Caspase-6 (Homo sapiens), sequence (P55212 194-293 limits assumed): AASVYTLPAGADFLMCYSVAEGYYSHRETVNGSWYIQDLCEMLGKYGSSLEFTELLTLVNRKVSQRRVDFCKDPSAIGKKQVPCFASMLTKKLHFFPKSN

Row | SMILES | inhibition
1 | CN(CCOc1ccccc1)C(=O)c1cc(-c2ccco2)nc2ccccc12 | 4.78% (inactive)
2 | COc1ccc(S(=O)(=O)/N=C2\C=C(NS(=O)(=O)c3ccccc3)C(=O)c3ccccc32)cc1 | 55.8% (active)
3 | CN1C(=O)c2cc(NC(=O)C3CC3)ccc2OC[C@@H]2O[C@@H](CC(=O)NCC3CCCCC3)CC[C@@H]21 | -1.04% (inactive)
4 | Cc1cc(/C=C2/SC(=O)N(CC(=O)N3CCCC3)C2=O)c(C)n1C | 1.51% (inactive)
5 | CCN(CC)CCCC(C)n1c2nc(=O)[nH]c(=O)c-2nc2cc(Cl)ccc21 (stereo not given) | 81.9% (active)
6 | COc1cc(/C=C/C(=O)OCC(=O)NC(=O)NCc2ccccc2)ccc1OCC#N | 0.201% (inactive)
7 | COc1ccc2c3c([nH]c2c1)[C@@H](CO)N(S(C)(=O)=O)CC31CN(CC2CC2)C1 | 0.799% (inactive)
8 | COc1ccc2nc(-c3ccccn3)ccc2c1 | -1.05% (inactive)
9 | Cc1ccc(S(=O)(=O)Nc2ccc3c(c2)C(=O)N(C)[C@H]2CC[C@H](CC(=O)O)O[C@H]2CO3)cc1 | 0.009% (inactive)
10 | C[C@@H](NC(=O)C[C@H]1CC[C@@H](NC(=O)Cc2ccccn2)[C@@H](CO)O1)c1ccccc1 | -7.46% (inactive)
11 | COC(=O)CCCCC1=CCC2C(=O)C=C(O)C2C1 (stereo not given) | 70.5% (active)
12 | Oc1ccc(N=Cc2c(O)ccc3ccccc23)cc1 | 36.4% (active)
13 | O=C(C1CCCC1)N1CC(=O)N2[C@H](C1)[C@@H](c1ccc(-c3cccnc3)cc1)[C@@H]2CO | -0.455% (inactive)
14 | CO[C@H]1CN(C)C(=O)c2cc(NC(=O)Nc3cccc(F)c3)ccc2OC[C@@H](C)N(C)C[C@@H]1C | -5.35% (inactive)
15 | CNC[C@@H]1OCCCC[C@@H](C)Oc2ccc(NS(C)(=O)=O)cc2C(=O)N([C@H](C)CO)C[C@@H]1C | -3.75% (inactive)
16 | C[C@H](CO)N1C[C@H](C)[C@H](CN(C)C(=O)C2CCC2)Oc2ncc(C#CCc3ccccc3)cc2C1=O | -2.13% (inactive)
17 | O=C1C[C@@](C(=O)NCC(F)(F)F)(c2ccc([N+](=O)[O-])cc2)[C@@H](c2ccc(CO)cc2I)N1C1CCCCC1 | 2.45% (inactive)
18 | COC(=O)C(=Nc1ccccc1)/C(C(=O)C(=O)N(C)c1ccccc1)=C(\O)c1ccc(Cl)cc1 | 40.1% (active)
19 | C=CCn1c(=S)[nH]c2scc(-c3ccco3)c2c1=O | 80.7% (active)
20 | Cc1ccc(S(=O)(=O)N[C@@H]2CC[C@H](CCn3cc(C4(O)CCCC4)nn3)O[C@H]2CO)cc1 | -2.61% (inactive)
21 | COc1ccccc1CCC(=O)OCC(=O)N1CCN(S(=O)(=O)c2ccc(C)cc2C)CC1 | 0.558% (inactive)
22 | COc1ccc(C(=O)N2C[C@@H]3[C@H](c4ccccc42)[C@H](CO)N3Cc2ccc3c(c2)OCO3)cc1 | -0.922% (inactive)
23 | Cc1ccccc1-c1ccc2c(c1)O[C@@H](CN(C)Cc1ccncc1)[C@@H](C)CN([C@H](C)CO)S2(=O)=O | 2.69% (inactive)
24 | CNS(=O)(=O)c1cccc(C(=O)OCC(=O)N2c3ccccc3NC(=O)C2(C)C)c1 | 35.9% (active)
25 | O=C(C[C@@H]1CC[C@H]2[C@@H](COC[C@H](O)CN2C(=O)Nc2ccccc2)O1)NCCc1ccncc1 | 2.19% (inactive)

Row | SMILES | inhibition
26 | COc1ccc(OC)c(NC(=O)Cc2cccs2)c1 | 25.5% (inactive)
27 | COc1ccc(NC(=O)Nc2ccc3c(c2)C(=O)N([C@@H](C)CO)C[C@@H](C)[C@@H](CN(C)S(=O)(=O)c2ccc(C)cc2)OCCCC[C@H](C)O3)cc1 | -2.65% (inactive)
28 | C[C@H]1CN([C@@H](C)CO)C(=O)Cc2cc(NC(=O)CCCCCC(=O)Nc3ccccc3N)ccc2O[C@H]1CN(C)C(=O)Nc1ccc(F)cc1 | 0.452% (inactive)
29 | COc1ccc(-c2cc(C(=O)NC(Cc3c[nH]c4ccccc34)C(=O)O)c(C)o2)cc1OC (stereo not given) | 50.7% (active)
30 | CCO[C@H]1OC(C(=O)N2CCOCC2)=C[C@@H](c2ccc3c(c2)OCO3)[C@@H]1CCCO | 38.4% (active) and 1.81% (inactive)
31 | Cc1cc(C)c2nc(-c3ccco3)cc(C(=O)O)c2c1 | 42.1% (active)
32 | C[C@H](CO)N1C[C@H](C)[C@H](CN(C)Cc2ccc(C(F)(F)F)cc2)Oc2ccc(NC(=O)CCCCCC(=O)Nc3ccccc3N)cc2CC1=O | 1.34% (inactive)
33 | Cc1cc(C(=O)CCC(=O)NNC(=O)c2ccccc2O)c(C)s1 | 4.5% (inactive)
34 | CCOC(CNC(=O)C1CCN(S(=O)(=O)c2ccc3nc4c(c(C(=O)O)c3c2)CC(C)CC4)CC1)OCC (stereo not given) | 33.4% (inactive)
35 | Cc1noc(C)c1S(=O)(=O)N(C)C[C@@H]1Oc2ccc(NC(=O)Cn3cnnn3)cc2CC(=O)N([C@@H](C)CO)C[C@@H]1C | 2.4% (inactive)
36 | COCCNC(=O)Nc1ccc2nc(-c3ccco3)c(-c3ccco3)nc2c1 | 79.9% (active)
37 | CC(C)NC(=O)N(C)C[C@H]1Oc2ccc(NS(C)(=O)=O)cc2CC(=O)N([C@@H](C)CO)C[C@H]1C | -2.92% (inactive)
38 | COCCNc1nc(Nc2ccccc2Cl)c2sc(-c3ccccc3)cc2n1 | 35.1% (active)
39 | CN(C)C(=O)c1ccc(-c2ccccc2[C@H]2[C@@H](CO)N(C(=O)C3CCCCC3)[C@H]2C#N)cc1 | -0.604% (inactive)
40 | O=C(Nc1nc2ccc([N+](=O)[O-])cc2s1)c1ccncc1 | 65.7% (active)
41 | O=C(Cc1ccccc1)N[C@H]1C=C[C@H](CC(=O)N2CCCCC2)O[C@@H]1CO | -1.28% (inactive)
42 | Cc1cccc(-c2ccc(C3[C@@H]4CN(C(=O)Nc5ccc(C(F)(F)F)cc5)C[C@H]3N4)cc2)c1 (stereo not given in full) | 17.5% (inactive) and -2.54% (inactive)
43 | Cc1ccc(S(=O)(=O)CCC(=O)OCC(=O)NCCc2ccc(S(N)(=O)=O)cc2)cc1 | 1.6% (inactive)
44 | CC(=O)N1c2ccc(S(=O)(=O)N3CCC(C(=O)NCc4ccc(F)cc4)CC3)cc2CC1C (stereo not given) | 22.3% (inactive)
45 | C[C@H]1CCCCO[C@H](CN(C)C(=O)Nc2ccccc2)[C@@H](C)CN([C@@H](C)CO)C(=O)c2cc(NC(=O)c3ccncc3)ccc2O1 | -0.544% (inactive)
46 | O=C(C[C@@H]1CC[C@@H]2[C@H](COC[C@H](O)CN2S(=O)(=O)c2ccccc2F)O1)NCc1ccccc1F | 4.05% (inactive)
47 | COc1ccc(CN(C)C[C@H]2OCCCC[C@@H](C)Oc3ccc(NS(C)(=O)=O)cc3C(=O)N([C@@H](C)CO)C[C@H]2C)cc1 | -2.66% (inactive)
48 | COc1ccc(S(=O)(=O)N2CCC(C(=O)OCC(=O)c3ccccc3)CC2)cc1[N+](=O)[O-] | -8.89% (inactive)
49 | COc1ccc(-c2cc3ncccc3cn2)cc1 | 1.91% (inactive)
50 | COc1ccc2c3c([nH]c2c1)[C@@H](CO)N(Cc1ccncc1)CC31CN(C(=O)CN(C)C)C1 | -1.6% (inactive)

Row | SMILES | inhibition
51 | CS(=O)(=O)c1ccc2c(c1)SC1=NC(=O)/C(=C/c3ccco3)C(=N)N12 | 56.4% (active)
52 | CCCN1C[C@@H](C)[C@@H](OC)CN(C)C(=O)c2cc(NC(=O)NC3CCCCC3)ccc2OC[C@H]1C | 0.443% (inactive)
53 | C#CCNc1ccc(C(=O)OCC)cc1 | -1.16% (inactive)
54 | COc1ccc(C(=O)COC(=O)c2ccc([N+](=O)[O-])s2)cc1OC | 0.899% (inactive)
55 | O=C(C1CCCCC1)N1CC(=O)N2[C@H](CO)[C@@H](c3ccc(C#Cc4cccc(F)c4)cc3)[C@@H]2C1 | -1.89% (inactive)
56 | C[C@H](CO)N1C[C@H](C)[C@H](CN(C)Cc2cncnc2)Oc2cc(-c3ccccc3F)ccc2S1(=O)=O | -1.88% (inactive)
57 | O=C(C[C@H]1CC[C@H]2NC[C@@H](O)COC[C@@H]2O1)NCCN1CCCC1 | -1.22% (inactive)
58 | O=C(c1ccc2c(c1)OCO2)N1CC(=O)N2[C@H](C1)[C@@H](c1ccc(C#Cc3ccccc3)cc1)[C@@H]2CO | -1.08% (inactive)
59 | Oc1ccc(/C=N/N(Cc2ccccc2)c2ccccc2)cc1 | -0.437% (inactive)
60 | CO[C@H]1CN(C)C(=O)c2cc(NC(=O)Nc3c(C)noc3C)ccc2OC[C@@H](C)N(CCC(F)(F)F)C[C@H]1C | -1.87% (inactive)
61 | C[C@H](CO)N1C[C@H](C)[C@H](CN(C)Cc2ccc(C(F)(F)F)cc2)OCCCC[C@H](C)Oc2ccc(NS(=O)(=O)c3ccc(Cl)cc3)cc2C1=O | 0% (inactive)
62 | COc1ccc(S(=O)(=O)Nc2ccc3c(c2)CC(=O)N([C@@H](C)CO)C[C@@H](C)[C@@H](CN(C)Cc2ccc(C(=O)Nc4ccccc4N)cc2)O3)cc1 | -1.35% (inactive)
63 | COc1ccc(C=Nc2cccc3ncccc23)cc1 | 44.7% (active)
64 | Cc1oc2c(c1C(=O)N1CCOCC1)C(=O)c1ccccc1C2=O | 62.8% (active)
65 | C=CC1=C(C(=O)O)N2C(=O)[C@@H](NC(=O)/C(=N/OCC(=O)O)c3csc(N)n3)[C@H]2SC1 | 88.2% (active)
66 | Cc1noc(C)c1NC(=O)N(C)C[C@H]1Oc2ccc(N(C)C)cc2CC(=O)N([C@H](C)CO)C[C@H]1C | -3.82% (inactive)
67 | C[C@@H]1CN([C@H](C)CO)C(=O)c2cc(-c3cccc(C#N)c3)cnc2O[C@H]1CN(C)C(=O)C1CCC1 | -1.37% (inactive)
68 | C[C@@H]1CN([C@H](C)CO)C(=O)c2cc(C#CC3CC3)cnc2O[C@@H]1CN(C)Cc1ccccn1 | -0.477% (inactive)
69 | CCCNC(=O)[C@@H]1[C@@H](CO)[C@@H]2Cn3c(ccc(-c4ccccc4F)c3=O)[C@H]1N2CC1CC1 | 0.74% (inactive)
70 | O=C(O)CSc1ccc(S(=O)(=O)N2CCCC2)cn1 | -0.751% (inactive)
71 | O=S(=O)(N[C@H]1CC[C@@H](CCNS(=O)(=O)c2ccccc2Cl)O[C@@H]1CO)c1ccccc1 | 1.46% (inactive)
72 | COc1ccc(NC(=O)N[C@H]2CC[C@@H](CCNS(=O)(=O)c3cccc(Cl)c3)O[C@H]2CO)cc1 | -1.94% (inactive)
73 | CCCCCC(=O)Nc1ccc(S(=O)(=O)Nc2ccc(Cl)nn2)cc1 | 9.99% (inactive)
74 | O=S(=O)(c1ccccc1)N1[C@H](CO)[C@@H]2c3ccccc3NC[C@@H]21 | -2.35% (inactive)
75 | O=S(=O)(c1cc(Cl)ccc1Cl)N1CCN(Cc2ccco2)CC1 | 4.43% (inactive)
